PubChem BioAssay AID1159580 (chemical genetic matrix, 2015)
Screen size: about 5,500 compounds; about 2,000 (36%) were called active. Not shown: some 18% with an inconclusive outcome. Rule as the data show it: active = normalized growth mostly below about 0.91 (no sharp cut-off); inconclusive = no clear call, values can overlap the other calls; inactive = mostly above about 0.92. The list shows a part of the results.

Test: chemical genetic growth profiling, strain panel (AID 1159580);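 also: tested at 20 µM; growth read once vehicle control cultures reached saturation at 30 °C; 1 = growth at the plate median or of vehicle wells; lower values mean less growth of the strain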
Details: S. cerevisiae deletion strains, growth OD

Measured: normalized growth

N#Cc1c(Cl)c(Cl)c(Cl)c(Cl)c1C#N
active: locus YAR019C, strain CDC15, active compounds read low 0.625 | locus YBL105C, strain PKC1, active compounds read low 0.734 | locus YBR135W, strain CKS1, active compounds read low 0.721 | locus YBR136W, strain MEC1, active compounds read low 0.716 | locus YBR160W, strain CDC28, active compounds read low 0.726 | locus YDL017W, strain CDC7, active compounds read low 0.722 | locus YDL028C, strain MPS1, active compounds read low 0.488 | locus YDL101C, strain DUN1, active compounds read low 0.789 | locus YDL108W, strain KIN28, active compounds read low 0.707 | locus YDL132W, strain cdc53, active compounds read low 0.588 | locus YDL214C, strain PRR2, active compounds read low 0.392 | locus YDR052C, strain DBF4, active compounds read low 0.77 | locus YDR054C, strain cdc34, active compounds read low 0.235 | locus YDR226W, strain ADK1, active compounds read low 0.693 | locus YDR477W, strain SNF1, active compounds read low 0.283 | locus YER123W, strain YCK3, active compounds read low 0.169 | locus YER133W, strain GLC7, active compounds read low 0.227 | locus YFL009W, strain cdc4, active compounds read low 0.685 | locus YFL029C, strain CAK1, active compounds read low 0.639 | locus YFR003C, strain YPI1, active compounds read low 0.634 | locus YFR019W, strain FAB1, active compounds read low 0.315 | locus YFR028C, strain CDC14, active compounds read low 0.66 | locus YGR040W, strain KSS1, active compounds read low 0.352 | locus YGR052W, strain FMP48, active compounds read low 0.382 | locus YGR092W, strain DBF2, active compounds read low 0.135 | locus YHR030C, strain SLT2, active compounds read low 0.23 | locus YHR079C, strain IRE1, active compounds read low 0.17 | locus YHR082C, strain KSP1, active compounds read low 0.412 | locus YHR205W, strain SCH9, active compounds read low 0.071 | locus YIL147C, strain SLN1, active compounds read low 0.555 | locus YJL095W, strain BCK1, active compounds read low 0.284 | locus YJL157C, strain FAR1, active compounds read low 0.318 | locus YJR016C, strain ILV3, active compounds read low 0.587 | locus YJR066W, strain TOR1 (second series), active compounds read low 0.459 | locus YJR066W, strain TOR1, active compounds read low 0.376 | locus YKL048C, strain ELM1, active compounds read low 0.282 | locus YKL067W, strain YNK1, active compounds read low 0.359 | locus YKL101W, strain HSL1, active compounds read low 0.346 | locus YKL193C, strain SDS22, active compounds read low 0.66 | locus YKL203C, strain TOR2, active compounds read low 0.37 | locus YLR113W, strain HOG1, active compounds read low 0.302 | locus YLR133W, strain CKI1, active compounds read low 0.238 | locus YLR403W, strain SFP1, active compounds read low 0.109 | locus YML070W, strain DAK1, active compounds read low 0.291 | locus YMR001C, strain CDC5, active compounds read low 0.673 | locus YMR205C, strain PFK2 (second series), active compounds read low 0.159 | locus YMR277W, strain FCP1, active compounds read low 0.594 | locus YNL006W, strain LST8, active compounds read low 0.574 | locus YNL020C, strain ARK1, active compounds read low 0.191 | locus YNL161W, strain CBK1, active compounds read low 0.704 | locus YNL183C, strain NPR1, active compounds read low 0.241 | locus YNL207W, strain RIO2, active compounds read low 0.666 | locus YNL222W, strain SSU72, active compounds read low 0.653 | locus YNL307C, strain MCK1 (second series), active compounds read low 0.162 | locus YOL078W, strain AVO1, active compounds read low 0.652 | locus YOL136C, strain PFK27, active compounds read low 0.26 | locus YOR061W, strain CKA2, active compounds read low 0.141 | locus YOR119C, strain RIO1, active compounds read low 0.37 | locus YOR231W, strain MKK1, active compounds read low 0.285 | locus YOR329C, strain SCD5, active compounds read low 0.701 | locus YPL031C, strain PHO85, active compounds read low 0.219 | locus YPL153C, strain RAD53, active compounds read low 0.158 | locus YPL204W, strain HRR25, active compounds read low 0.214 | locus YPL209C, strain IPL1, active compounds read low 0.711 | locus YPL256C, strain CLN2, active compounds read low 0.492 | locus YPR025C, strain CCL1, active compounds read low 0.728 | locus YPR106W, strain ISR1, active compounds read low 0.851 | locus YPR111W, strain DBF20, active compounds read low 0.756 | strain NNK1, active compounds read low 0.747 | strain TSCII, active compounds read low 0.661
